Measurements: PubChem BioAssay AID623870 (Broad Institute, 2012)
Out of some 390,000 compounds screened, about 2,600 (0.67%) were called active.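 Rule for the calls: active = mean inhibition of replicates at least 50% and at least half of replicates each reaching 50%; inconclusive = half or more replicates reach 50% but mean below 50%; inactive = the rest.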 The full list was thinned out, with actives kept by preference.

target: Transforming acidic coiled-coil-containing protein 3 (Homo sapiens) (UniProt Q9Y6A5); assay: disruptors of ARNT/TACC3 protein interaction, primary screen, biochemical, AlphaScreen, single concentration (AID 623870); conditions: AlphaScreen His-ARNT PAS-B/GST-TACC3 binding, luminescence; at 9.99 µM; active compounds read high; TACC3 fragment carries E629A point mutation;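 note: 0% = complete ARNT plus TACC3 wells and 100% = ARNT alone without TACC3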

Structure (SMILES) | inhibition
Cc1cc(C(=O)OCC(=O)NCc2ccco2)c(C)n1-c1ccccc1 | -8.94% (inactive)
C[C@H]1CN([C@@H](C)CO)C(=O)c2cc(C#Cc3ccccc3F)cnc2O[C@H]1CN(C)C | -2.77% (inactive)
CO[C@@H]1CN(C)C(=O)c2cc(NS(=O)(=O)Cc3ccccc3)ccc2OC[C@H](C)NC[C@H]1C | 1.43% (inactive)
CCCN1C[C@@H](C)[C@H](OC)CN(C)C(=O)c2ccc(NC(=O)C3CCOCC3)cc2OC[C@@H]1C | -0.135% (inactive)
COc1ccc(CNC(=O)C[C@H]2C[C@@H]3c4cc(NC(=O)NC5CCCC5)ccc4O[C@@H]3[C@H](CO)O2)cc1 | -2.96% (inactive)
CCCN1[C@@H]2c3ccc(-c4ccccc4OC)c(=O)n3C[C@H]1[C@H](CO)[C@H]2C(=O)NCc1ccccn1 | -0.436% (inactive)
COc1ccccc1C(=O)Nc1ccc2c(c1)C(=O)N(C)C[C@@H](OC)[C@@H](C)CN(C)[C@H](C)CO2 | 5.81% (inactive)
CNC[C@@H]1OCCCC[C@H](C)Oc2ccc(NS(=O)(=O)c3ccc(F)cc3)cc2C(=O)N([C@@H](C)CO)C[C@@H]1C | -1.03% (inactive)
CCCN(C)C[C@H]1Oc2ncc(C#CCOC)cc2C(=O)N([C@@H](C)CO)C[C@H]1C | -7.68% (inactive)
CN(C)C(=O)C[C@@H]1CC[C@H]2[C@@H](COC[C@H](O)CN2C(=O)c2ccncc2)O1 | -9.54% (inactive)
CCC(=O)Nc1ccc2c(c1)C(=O)N(C)[C@@H]1CC[C@@H](CC(=O)NCCN3CCCCC3)O[C@@H]1CO2 | -4.58% (inactive)
CC(c1ccccn1)N(CCN(C)C)C(=S)Nc1ccccc1F (stereo unspecified) | 56.1% (active)
CCOc1cc(/C=N/n2cnnc2)c(Br)cc1O | 7.91% (inactive)
CC1=C(C(=O)OC2CCCCC2)C(c2cccnc2)n2ncnc2N1 (stereo unspecified) | -3.41% (inactive)
C[C@H](CO)N1C[C@H](C)[C@@H](CN(C)Cc2ccc(Cl)c(Cl)c2)Oc2c(NC(=O)Nc3ccccc3)cccc2C1=O | 6.91% (inactive)
COc1ccc(NC(=O)Nc2ccc3c(c2)C(=O)N([C@H](C)CO)C[C@H](C)[C@H](CN(C)S(=O)(=O)c2ccc(OC)cc2)O3)cc1 | 8.74% (inactive)
CO[C@@H]1CN(C)C(=O)c2cc(NC(=O)Nc3cc(F)ccc3F)ccc2OC[C@@H](C)N(C)C[C@H]1C | 11.6% (inactive)
C[C@@H]1CN([C@H](C)CO)C(=O)c2cc(NC(=O)Cc3cn(C)c4ccccc34)ccc2O[C@@H]1CN(C)S(=O)(=O)c1cccs1 | -11.1% (inactive)
O=C(C[C@@H]1C[C@H]2c3cc(NC(=O)C4CCOCC4)ccc3O[C@H]2[C@H](CO)O1)NCc1ccc2c(c1)OCO2 | -5.45% (inactive)
Cc1nc2ccccc2nc1N/N=C/c1ccc(O)cc1O | 69.6% (active)
O=C(CCCN1C(=O)c2cccc3cccc(c23)C1=O)N1CCN(Cc2ccc3c(c2)OCO3)CC1 | -11.4% (inactive)
Cn1c(N)c(C(=O)COC(=O)c2ccc3ccccc3c2)c(=O)n(C)c1=O | -4.71% (inactive)
Cc1noc(C)c1S(=O)(=O)N(C)C[C@@H]1OCCCC[C@H](C)Oc2ccc(NC(=O)Nc3ccc4c(c3)OCO4)cc2C(=O)N([C@H](C)CO)C[C@H]1C | -0.948% (inactive)
C[C@@H]1CN([C@H](C)CO)C(=O)Cc2cc(NC(=O)Nc3cccc4ccccc34)ccc2O[C@@H]1CN(C)Cc1ccc(C(F)(F)F)cc1 | 0.147% (inactive)

Structure (SMILES) | inhibition
CNC[C@H]1OCCCC[C@H](C)Oc2ccc(NS(C)(=O)=O)cc2C(=O)N([C@@H](C)CO)C[C@H]1C | -0.797% (inactive)
O=C(c1cccs1)N(C(=O)c1cccs1)c1ccccn1 | 0.575% (inactive)
CC(=O)Nc1cccc(C(=O)OCC(=O)Nc2nnc(-c3ccccc3)o2)c1 | 55.1% (active)
C[C@H]1CN([C@@H](C)CO)C(=O)c2cc(NC(=O)Cn3cnnn3)ccc2O[C@@H]1CN(C)C(=O)Nc1ccccc1 | -0.158% (inactive)
COC(=O)CC1=NN(c2nc(C)cc(C)n2)C(=O)C1 | 13.9% (active)
Cc1ccc(OS(=O)Nc2cccc3nccnc23)cc1 (stereo unspecified) | 69.3% (active)
Cc1nn(C)cc1/C=C1\CCC/C(=C\c2cn(C)nc2C)C1=O | 2.65% (inactive)
NS(=O)(=O)c1ccc(CNC(=O)c2cnccn2)cc1 | 6.45% (inactive)
O=C(NC1CCCC1)[C@H]1[C@H](CO)[C@H]2Cn3c(ccc(-c4ccccc4)c3=O)[C@H]2N1CCc1ccccc1 | 5.95% (inactive)
O=C(NC1CCCC1)[C@H]1[C@H](CO)[C@H]2Cn3c(ccc(-c4ccccc4F)c3=O)[C@@H]1N2C(=O)CC1CC1 | -1.58% (inactive)
O=S(=O)(c1ccc(F)cc1)N1CCCCN2[C@H](CO)[C@@H](c3ccc(C#CC4CCCC4)cc3)[C@H]2C1 | 5.01% (inactive)
COc1cccc(NC(=O)Nc2ccc3c(c2)C(=O)N(C)C[C@@H](OC)[C@H](C)CN(CC2CC2)[C@H](C)CO3)c1 | -0.496% (inactive)
CCS(=O)(=O)Nc1ccc2c(c1)C(=O)N(C)[C@@H]1CC[C@H](CC(=O)N[C@H]3CCN(Cc4ccccc4)C3)O[C@@H]1CO2 | 4.57% (inactive)
O=C(Nn1cc(C(=O)N2CCN(c3ccccc3F)CC2)c2ccccc2c1=O)c1cnccn1 | 68.5% (active)
Cc1noc(C)c1NC(=O)Nc1ccc2c(c1)CC(=O)N([C@@H](C)CO)C[C@@H](C)[C@@H](CN(C)Cc1ccc(Cl)c(Cl)c1)O2 | -1.62% (inactive)
COc1ccccc1-c1cnc2c(c1)C(=O)N([C@H](C)CO)C[C@H](C)[C@H](CN(C)Cc1cccnc1)O2 | 29.4% (inactive)
Cc1cccc(-c2ccc([C@@H]3[C@@H](CO)N4CCCCN(S(=O)(=O)c5cccs5)C[C@H]34)cc2)c1 | 14.3% (inactive)
COc1cccc(NC(=O)C[C@H]2CC[C@@H]3[C@H](COc4ccc(NC(C)=O)cc4C(=O)N3C)O2)c1 | 13% (inactive)
CNC(=O)C(=O)N/N=C/c1ccccn1 | 57.1% (active)
C[C@H]1CN([C@@H](C)CO)C(=O)Cc2cc(NC(=O)Nc3ccc(F)cc3)ccc2O[C@H]1CN(C)S(=O)(=O)c1ccc(F)cc1 | -0.385% (inactive)
C[C@@H]1CN([C@@H](C)CO)C(=O)c2cccc(NC(=O)Nc3ccc(C(F)(F)F)cc3)c2O[C@@H]1CN(C)S(=O)(=O)c1cccs1 | -2.19% (inactive)
Cc1ccccc1OCCC(=O)Nc1c(C)n(C)n(-c2ccccc2)c1=O | 5.66% (inactive)
COCCNC(=O)Cn1cc(C(=O)c2cccs2)c2ccccc21 | -1.09% (active)
C/C=C/c1ccc2c(c1)O[C@@H](CN(C)C(=O)Cc1ccccn1)[C@@H](C)CN([C@H](C)CO)S2(=O)=O | -2.68% (inactive)

Structure (SMILES) | inhibition
CC1=NN(c2ccc(Cl)c(C(=O)O)c2)C(=O)/C1=C/c1ccc(-c2ccccc2[N+](=O)[O-])o1 | 29.2% (active)
COc1ccccc1C(=O)Oc1ccc(N2C(=O)CCC2=O)cc1 | -4.25% (inactive)
CCC(=O)N1C[C@H]2[C@@H](c3ccccc31)[C@H](CO)N2Cc1ccccc1F | -4.33% (inactive)
CC(C)NC(=O)Nc1cccc2c1O[C@H](CN(C)S(=O)(=O)c1ccccc1)[C@@H](C)CN([C@@H](C)CO)C2=O | -11.5% (inactive)
Cc1ccc(OCC(=O)N2CCN(C(=O)c3cccnc3)CC2)cc1 | -5.09% (inactive)
CCCN(C)C[C@@H]1Oc2cc(C#CCc3ccccc3)ccc2S(=O)(=O)N([C@H](C)CO)C[C@@H]1C | 1.97% (inactive)
Cc1ccccc1CSc1nnc(-c2cccnc2)n1N | -2.01% (inactive)
O=S(=O)(c1ccccc1)N1C[C@@H]2[C@H](c3ccccc31)[C@H](CO)N2Cc1ccccn1 | 32.5% (active)
Cc1c(CC(=O)NCCCCCC(=O)O)c(=O)oc2cc3occ(-c4ccccc4)c3cc12 | 54.3% (active)
CCC(=O)Nc1ccc2c(c1)OC[C@H](C)N(C(=O)c1ccncc1)C[C@H](C)[C@H](OC)CN(C)C2=O | 6.95% (inactive)
O=C(C[C@H]1C[C@H]2c3cc(NC(=O)Nc4ccccc4F)ccc3O[C@H]2[C@H](CO)O1)NCc1ccccn1 | -10.9% (inactive)
O=C(CC1CC1)N1[C@H](CO)[C@@H]2c3ccccc3N(S(=O)(=O)c3ccc(F)cc3)C[C@@H]21 | -6.11% (inactive)
C/C(=N/N1CCN(Cc2cccc3ccccc23)CC1)c1cccnc1 | 3.31% (inactive)
COc1ccccc1-c1nnc(NC(=O)c2cccc(N3C(=O)CCC3=O)c2)o1 | 60.7% (active)
CO[C@@H]1CN(C)C(=O)c2ccc(NC(=O)NC(C)C)cc2OC[C@@H](C)N(C(=O)NC(C)C)C[C@H]1C | -3.87% (inactive)
CC=Cc1ccc2n(c1=O)C[C@H]1[C@H](CO)[C@@H](C(=O)NC3CCCC3)N(Cc3ccncc3)[C@@H]21 (mixture of isomers) | 7.61% (inactive)
COc1cc(C(=O)NCc2ccc(-n3cccc3)cc2)cc(OC)c1OC | -1.7% (inactive)
CCc1cc(=O)oc2c(C)c(OCC(=O)NCCN3CCOCC3)ccc12 | -0.887% (inactive)
Nc1nnnn1/N=C/c1cc([N+](=O)[O-])ccc1O | 75.7% (active)
Cc1c(CC(=O)NCC(=O)NCC(=O)O)c(=O)oc2cc3oc4c(c3cc12)CCCC4 | 50.6% (active)
CC[C@]1(O)C[C@@H]2CN(CCc3c([nH]c4ccccc34)[C@@](C(=O)OC)(c3cc4c(cc3OC)N(C)[C@H]3[C@@](O)(C(=O)OC)[C@H](OC(C)=O)[C@]5(CC)C=CCN6CC[C@]43[C@@H]65)C2)C1 | 16% (inactive)
COc1ccc(NC(=O)N2C[C@H](O)COC[C@H]3O[C@@H](CC(=O)N4CCN(C)CC4)CC[C@@H]32)cc1 | 0.747% (inactive)
Cc1ccc(S(=O)(=O)N(C)C[C@H]2Oc3c(NC(=O)C4CC4)cccc3C(=O)N([C@@H](C)CO)C[C@@H]2C)cc1 | -6.68% (inactive)
